The source of these data is article PMC10812921, “Transcriptional Coactivator BOB1 (OBF1, OCA-B) Modulates the Specificity of DNA Recognition by the POU-Domain Factors OCT1 and OCT2 in a Monomeric Configuration”.

Assay [1] has as its target POU1 (OCT1 POU domain) (human, UniProt P14859 260-458). The assay can be described thus: EMSA-SELEX-seq; no BOB1; 20 mM Tris-HCl pH 7.6, 140 mM NaCl, 10% glycerol, 0.5 mM EDTA, 0.05% Triton X-100, 0.1 mg/mL BSA, 0.1 mg/mL poly(dI-dC), 5 mM DTT, room temperature, 20 min; high values mean tight binding. The note with it: protein: recombinant; dsDNA, one strand shown. A digest of the protocol:
(§1)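 With or without 28 ng coactivator protein, 30 ng of tagged POU-domain protein was combined with 300 ng of a PCR-amplified double-stranded random 35-nt library in 20 μL Tris–HCl pH 7.6 binding buffer for 20 min at RT. The protein came from E. coli BL21 and had been purified under denaturing conditions and renatured. Four rounds of cutting complex bands from native 6% PAGE, elution and PCR amplification preceded Illumina sequencing. The binding preference figure is the percentage of sequenced 8-mers matching a motif pattern.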

Assay [2] concerns the target T1, POU2 (OCT2 POU domain) (human, UniProt P09086 175-386).
T1 sequence: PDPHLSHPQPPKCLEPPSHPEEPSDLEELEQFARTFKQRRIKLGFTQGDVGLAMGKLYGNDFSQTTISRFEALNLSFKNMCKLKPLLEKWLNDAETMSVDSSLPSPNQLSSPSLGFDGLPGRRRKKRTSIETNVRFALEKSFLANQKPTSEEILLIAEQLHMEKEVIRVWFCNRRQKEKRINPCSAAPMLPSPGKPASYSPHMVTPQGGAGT
The assay is described as above. Particulars: protein: recombinant; dsDNA, one strand shown. An outline of the steps:
as §1

The target in assay [3] is POU1 (OCT1 POU domain);BOB1 (OBF1, OCA-B) (human;human, UniProt P14859;Q16633 260-458;1-256, |). Kind of assay: EMSA-SELEX-seq; with BOB1 (ternary complex band); 20 mM Tris-HCl pH 7.6, 140 mM NaCl, 10% glycerol, 0.5 mM EDTA, 0.05% Triton X-100, 0.1 mg/mL BSA, 0.1 mg/mL poly(dI-dC), 5 mM DTT, room temperature, 20 min; high values mean tight binding. The note with it: protein: recombinant;recombinant; copies: 1;1; dsDNA, one strand shown. An outline of the steps: as §1
(In general: A gel shift assay detects complexes by their altered migration in electrophoresis.)

Assay [4] concerns the target T2, POU2 (OCT2 POU domain);BOB1 (OBF1, OCA-B) (human;human, UniProt P09086;Q16633 175-386;1-256, |).
T2 sequence 1: T1 sequence
T2 sequence 2: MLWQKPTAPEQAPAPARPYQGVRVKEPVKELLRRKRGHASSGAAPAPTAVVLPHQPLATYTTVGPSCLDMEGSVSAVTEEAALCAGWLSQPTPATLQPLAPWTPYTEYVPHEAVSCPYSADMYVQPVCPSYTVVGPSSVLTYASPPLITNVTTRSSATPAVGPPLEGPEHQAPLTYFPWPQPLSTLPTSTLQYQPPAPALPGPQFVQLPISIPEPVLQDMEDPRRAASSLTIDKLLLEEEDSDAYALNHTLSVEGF
Described as above. Particulars: protein: recombinant;recombinant; copies: 1;1; dsDNA, one strand shown. An outline of the steps:
as §1

Sequence of POU1 (OCT1 POU domain) (P14859 260-458): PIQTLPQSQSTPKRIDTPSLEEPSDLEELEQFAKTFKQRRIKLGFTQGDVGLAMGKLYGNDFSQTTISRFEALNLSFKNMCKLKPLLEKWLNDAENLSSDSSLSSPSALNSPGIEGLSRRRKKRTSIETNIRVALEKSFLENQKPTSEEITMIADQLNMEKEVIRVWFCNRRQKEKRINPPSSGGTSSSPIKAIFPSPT

On to AGTGGAAT, for which the binding signal in assay [1] was 0.0995 % of ANNNNAAN 8-mers; in assay [2], 0.121 % of ANNNNAAN 8-mers; in assay [3], 0.0847 % of ANNNNAAN 8-mers; in assay [4], 0.104 % of ANNNNAAN 8-mers.
For AGGACAAA, the binding signal in assay [1] is 0.045 % of ANNNNAAN 8-mers; in assay [2] it was 0.046 % of ANNNNAAN 8-mers; in assay [3], 0.0453 % of ANNNNAAN 8-mers; in assay [4] it was 0.0371 % of ANNNNAAN 8-mers.
Taken in the same sequence, the figures for AATCCAAC were 0.0259 % of ANNNNAAN 8-mers, 0.0288 % of ANNNNAAN 8-mers, 0.016 % of ANNNNAAN 8-mers and 0.0223 % of ANNNNAAN 8-mers.
In the case of ACCTCAAT, the binding signal is 0.0202 % of ANNNNAAN 8-mers in assay [1], 0.0196 % of ANNNNAAN 8-mers in assay [2], 0.025 % of ANNNNAAN 8-mers in assay [3] and 0.0289 % of ANNNNAAN 8-mers in assay [4].
For the sequence AGGACAAG, the binding signal was 0.0263 % of ANNNNAAN 8-mers in assay [1], 0.0293 % of ANNNNAAN 8-mers in assay [2], 0.0297 % of ANNNNAAN 8-mers in assay [3] and 0.0289 % of ANNNNAAN 8-mers in assay [4].
Turning to ACGACAAC, the binding signal was 0.0126 % of ANNNNAAN 8-mers in assay [1], 0.0132 % of ANNNNAAN 8-mers in assay [2], 0.0133 % of ANNNNAAN 8-mers in assay [3] and 0.0149 % of ANNNNAAN 8-mers in assay [4].
Take ACAGAAAA: the binding signal in assay [1] was 0.0389 % of ANNNNAAN 8-mers; in assay [2] it was 0.0472 % of ANNNNAAN 8-mers; in assay [3], 0.0472 % of ANNNNAAN 8-mers; in assay [4], 0.0322 % of ANNNNAAN 8-mers.
As for ACTACAAT, the binding signal in assay [1] was 0.0309 % of ANNNNAAN 8-mers; in assay [2] it was 0.0282 % of ANNNNAAN 8-mers; in assay [3], 0.0285 % of ANNNNAAN 8-mers; in assay [4], 0.0338 % of ANNNNAAN 8-mers.
For ACCCGAAG, the binding signal is 0.0126 % of ANNNNAAN 8-mers in assay [1], 0.0109 % of ANNNNAAN 8-mers in assay [2], 0.0129 % of ANNNNAAN 8-mers in assay [3] and 0.0132 % of ANNNNAAN 8-mers in assay [4].
Taken in the same sequence, the figures for AGAATAAC were 0.0534 % of ANNNNAAN 8-mers, 0.0673 % of ANNNNAAN 8-mers, 0.0312 % of ANNNNAAN 8-mers and 0.0487 % of ANNNNAAN 8-mers.
Taken in the same sequence, the figures for ACGGTAAT were 0.0984 % of ANNNNAAN 8-mers, 0.143 % of ANNNNAAN 8-mers, 0.0741 % of ANNNNAAN 8-mers and 0.109 % of ANNNNAAN 8-mers.
For ACTTCAAA the same measures were 0.0256 % of ANNNNAAN 8-mers, 0.0322 % of ANNNNAAN 8-mers, 0.0336 % of ANNNNAAN 8-mers and 0.0256 % of ANNNNAAN 8-mers.
Regarding ACATTAAC, the binding signal in assay [1] is 0.0984 % of ANNNNAAN 8-mers; in assay [2], 0.115 % of ANNNNAAN 8-mers; in assay [3], 0.0402 % of ANNNNAAN 8-mers; in assay [4], 0.0363 % of ANNNNAAN 8-mers.
Turning to AGGCTAAC, the binding signal is 0.013 % of ANNNNAAN 8-mers in assay [1], 0.023 % of ANNNNAAN 8-mers in assay [2], 0.0191 % of ANNNNAAN 8-mers in assay [3] and 0.0223 % of ANNNNAAN 8-mers in assay [4].
Turning to AATCAAAA, the binding signal in assay [1] was 0.122 % of ANNNNAAN 8-mers; in assay [2] it was 0.099 % of ANNNNAAN 8-mers; in assay [3], 0.142 % of ANNNNAAN 8-mers; in assay [4], 0.0792 % of ANNNNAAN 8-mers.
On to ATGCTAAG, for which the binding signal in assay [1] is 0.149 % of ANNNNAAN 8-mers; in assay [2], 0.156 % of ANNNNAAN 8-mers; in assay [3], 0.0777 % of ANNNNAAN 8-mers; in assay [4], 0.0726 % of ANNNNAAN 8-mers.
As to AGTCCAAC, the binding signal in assay [1] was 0.0114 % of ANNNNAAN 8-mers; in assay [2] it was 0.0167 % of ANNNNAAN 8-mers; in assay [3], 0.0144 % of ANNNNAAN 8-mers; in assay [4] it was 0.0248 % of ANNNNAAN 8-mers.
Taken in the same sequence, the figures for ACATCAAC were 0.0172 % of ANNNNAAN 8-mers, 0.0253 % of ANNNNAAN 8-mers, 0.0211 % of ANNNNAAN 8-mers and 0.0281 % of ANNNNAAN 8-mers.
For the sequence AGATGAAG, the binding signal is 0.0328 % of ANNNNAAN 8-mers in assay [1], 0.0368 % of ANNNNAAN 8-mers in assay [2], 0.0316 % of ANNNNAAN 8-mers in assay [3] and 0.0297 % of ANNNNAAN 8-mers in assay [4].
ATCAGAAA: the binding signal in assay [1] is 0.0446 % of ANNNNAAN 8-mers; in assay [2], 0.0529 % of ANNNNAAN 8-mers; in assay [3], 0.0546 % of ANNNNAAN 8-mers; in assay [4] it was 0.0438 % of ANNNNAAN 8-mers.
In the case of AATGGAAC, the binding signal in assay [1] is 0.0439 % of ANNNNAAN 8-mers; in assay [2] it was 0.0466 % of ANNNNAAN 8-mers; in assay [3], 0.0449 % of ANNNNAAN 8-mers; in assay [4] it was 0.0528 % of ANNNNAAN 8-mers.
As for AGTGTAAG, the binding signal in assay [1] is 0.032 % of ANNNNAAN 8-mers; in assay [2], 0.0443 % of ANNNNAAN 8-mers; in assay [3], 0.0406 % of ANNNNAAN 8-mers; in assay [4], 0.0421 % of ANNNNAAN 8-mers.
Taken in the same sequence, the figures for ACACTAAA were 0.0256 % of ANNNNAAN 8-mers, 0.0293 % of ANNNNAAN 8-mers, 0.0273 % of ANNNNAAN 8-mers and 0.0173 % of ANNNNAAN 8-mers.
Turning to ACATCAAA, the binding signal in assay [1] was 0.0374 % of ANNNNAAN 8-mers; in assay [2] it was 0.0391 % of ANNNNAAN 8-mers; in assay [3], 0.0363 % of ANNNNAAN 8-mers; in assay [4], 0.0239 % of ANNNNAAN 8-mers.
Taken in the same sequence, the figures for ATTCGAAT were 0.117 % of ANNNNAAN 8-mers, 0.137 % of ANNNNAAN 8-mers, 0.08 % of ANNNNAAN 8-mers and 0.102 % of ANNNNAAN 8-mers.
On to ATAATAAT, for which the binding signal in assay [1] was 0.273 % of ANNNNAAN 8-mers; in assay [2] it was 0.353 % of ANNNNAAN 8-mers; in assay [3], 0.11 % of ANNNNAAN 8-mers; in assay [4], 0.143 % of ANNNNAAN 8-mers.
For AACAAAAA, the binding signal in assay [1] is 0.0831 % of ANNNNAAN 8-mers; in assay [2], 0.0662 % of ANNNNAAN 8-mers; in assay [3], 0.121 % of ANNNNAAN 8-mers; in assay [4], 0.0726 % of ANNNNAAN 8-mers.
Consider ACAACAAT, for which the binding signal in assay [1] is 0.0248 % of ANNNNAAN 8-mers; in assay [2], 0.0305 % of ANNNNAAN 8-mers; in assay [3], 0.023 % of ANNNNAAN 8-mers; in assay [4], 0.0305 % of ANNNNAAN 8-mers.
ATTCCAAT: the binding signal in assay [1] is 0.0767 % of ANNNNAAN 8-mers; in assay [2], 0.11 % of ANNNNAAN 8-mers; in assay [3], 0.057 % of ANNNNAAN 8-mers; in assay [4] it was 0.0751 % of ANNNNAAN 8-mers.
AAAATAAC: the binding signal was 0.0782 % of ANNNNAAN 8-mers in assay [1], 0.0696 % of ANNNNAAN 8-mers in assay [2], 0.0816 % of ANNNNAAN 8-mers in assay [3] and 0.0735 % of ANNNNAAN 8-mers in assay [4].
Regarding ACAACAAC, the binding signal is 0.0187 % of ANNNNAAN 8-mers in assay [1], 0.0104 % of ANNNNAAN 8-mers in assay [2], 0.0133 % of ANNNNAAN 8-mers in assay [3] and 0.0124 % of ANNNNAAN 8-mers in assay [4].
As for ATCCTAAT, the binding signal in assay [1] was 0.0614 % of ANNNNAAN 8-mers; in assay [2], 0.0944 % of ANNNNAAN 8-mers; in assay [3], 0.0499 % of ANNNNAAN 8-mers; in assay [4] it was 0.0693 % of ANNNNAAN 8-mers.
